Compound activity: PubChem, National Center for Advancing Translational Sciences (NCATS)
HTT cytoprotect = qHTS Multiplex Assay to Identify Dual Action Probes in a Cell Model of Huntington: Cytoprotection (ATP). AID 1471, 2008. 230,000 tested, 0.14% active. PC12 HTT-Q103 induced, cytoprotection, ATP luminescence, 40 h. Potency, µM (highest dose often 56.4 µM), for inactives: cytoprotection (ATP increase), usual class: activators; note: potency is the fitted concentration of half-maximal effect; % of control where 0% means no effect; nearly all actives have a fitted effect of over 45% in size
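ATP quantification (ATPlite) reports survival of PC12 cells in which tebufenozide, 100 nM final, switches on Htt exon 1 with 103 glutamines linked to GFP; compounds are titrated.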
PNC inhibitor = High Content Assay for Compounds that inhibit the Assembly of the Perinucleolar Compartment; PC3M PTB-GFP, PNC prevalence imaging, 16 h; hits give low values; activity change (PNC), negative = inhibition, % at 10 µM; 140,000 tested, 3.1% active; AID 2417, 2010;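 active = readout at or below -70, meaning at least 70% loss of cells showing the perinucleolar compartment, a nuclear body marking cancer cells; inconclusive = readout between -30 and a set limit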;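 note: plate controls were DMSO wells for no effect and camptothecin positive control wells for full effect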
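PC3M cells stably expressing PTB-GFP, 750–1000 cells/well, treated 16 h at 37 °C with compound (23 nl of library stock), in duplicate. After paraformaldehyde fixation and Hoechst stain, imaged at 20x; PNC prevalence scored by image analysis.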
ALDH1A1 block = qHTS Assay for Inhibitors of Aldehyde Dehydrogenase 1 (ALDH1A1); Aldehyde dehydrogenase 1A1 (Homo sapiens), P00352; Purified ALDH1A1, NADH fluorescence, propionaldehyde substrate; Potency, µM (titrated, usually from 75.3 µM), without a hit: at the top dose activity, negative = inhibition, actives largely listed as inhibitors; 220,000 tested, 7.3% active; AID 1030, 2008; active = well fitted inhibition curve with a large enough effect, not every such curve was filed as active; inconclusive = small, poorly fitted or top-dose-only effect, or another doubt; inactive = no such curve, though single readings can be large or run the other way;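 note: potency is the fitted concentration of half-maximal effect; plate controls were no enzyme wells and a reference inhibitor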
HPGD inh = qHTS Assay for Inhibitors of HPGD (15-Hydroxyprostaglandin Dehydrogenase). purified HPGD, NADH fluorescence kinetic, PGE2 substrate. Potency, µM, for the others: top-dose activity change, negative = inhibition, actives largely listed as inhibitors. 150,000 tested, 4.3% active; active = well fitted inhibition curve with a large enough effect, not every such curve was filed as active; inconclusive = small, poorly fitted or top-dose-only effect, or another doubt; inactive = no such curve, though single readings can be large or run the other way; note: potency is the fitted concentration of half-maximal effect; % is set by controls: 0 for no effect and ±100 for the full control effect
Target sequence (P15428 whole entry, looked up): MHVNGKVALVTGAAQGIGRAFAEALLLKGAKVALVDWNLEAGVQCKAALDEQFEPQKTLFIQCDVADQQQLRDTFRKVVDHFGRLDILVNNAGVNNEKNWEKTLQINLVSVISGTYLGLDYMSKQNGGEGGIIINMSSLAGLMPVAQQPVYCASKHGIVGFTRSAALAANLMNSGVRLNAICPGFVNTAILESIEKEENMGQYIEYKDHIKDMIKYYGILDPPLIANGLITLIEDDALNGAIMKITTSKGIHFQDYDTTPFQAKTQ
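NADH formation kinetics: reaction with 30 uM PGE2 and 1 mM NAD+ (final), 20 nM enzyme, Tris-HCl pH 8 with Tween 20, after 15 min compound preincubation at room temperature. Fluorescence change, last versus first of five reads.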
GoLoco inh red = qHTS Assay for Inhibitors of RGS12 GoLoco Motif Activity (Red Fluorophore); Guanine nucleotide-binding protein G(i) subunit alpha-1 (Homo sapiens), P63096; Gai1:RGS12 GoLoco peptide FP, rhodamine, 10 min; Potency, µM (titrated, usually from 61.6 µM), inactives show top-dose activity, negative = inhibition, hits mostly inhibitors; 230,000 tested, 0.44% active; active = well fitted inhibition curve with a large enough effect, not every such curve was filed as active; inactive = no such curve, though single readings can be large or run the other way; note: potency is the fitted concentration of half-maximal effect; % is set by controls: 0 for no effect and ±100 for the full control effect; nearly all actives have a fitted effect of over 30% in size
HTT aggregate = qHTS Multiplex Assay to Identify Dual Action Probes in a Cell Model of Huntington: Aggregate Formation (GFP). PC12 HttQ103-GFP aggregates, Acumen cytometry, 40 h. Potency, µM (titrated, usually from 46.1 µM), inactives show at the top dose activity change, negative = inhibition, usual class: inhibitors. 220,000 tested, 1.1% active; note: potency is the fitted concentration of half-maximal effect; % is set by controls: 0 for no effect and ±100 for the full control effect; nearly all actives have a fitted effect of over 60% in size
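Aggregate formation scored by laser-scanning cytometer (488 excitation, 500–530 emission) in lysed PC12 cells expressing Q103-GFP after 100 nM tebufenozide induction; library tested in dose series, with ATPLite reagent added in the multiplex.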
Active calls of the source: *; ? = inconclusive; . = not tested or not shown; [ ] = another dose, or the depositor's remark. Hits are enriched below; roughly 11% of the tested compounds scored in any of these assays. Unless noted, calls come from the whole dose curve; as a rule, active = well fitted curve in the direction sought with a large enough effect; inconclusive = small, poorly fitted or top-dose-only effect, or another doubt; inactive = no such curve, though single readings can be large; an effect the other way counts as inactive or inconclusive.

SMILES	HTT cytoprotect	PNC inhibitor	ALDH1A1 block	HPGD inh	GoLoco inh red	HTT aggregate
O=C(CSc1nc(O)cc(=O)n1C1CCCC1)Nc1cccc(Cl)c1Cl	19%[10 µM]	.	?	.	51%	-7%
O=[N+]([O-])c1cc(S(=O)(=O)Nc2ccccc2)ccc1-n1nnc2ccccc21	-31%	-114*	?	-25%	16%	?
Cc1cc(C)c(NC2=NS(=O)(=O)c3ccccc32)c(C)c1	-5%	22	13%	-3%	3%	9%
O=C(O)[C@@H](O)[C@@H](O)[C@@H](O[C@H]1O[C@@H](CO)[C@@H](O)[C@@H](O)[C@@H]1O)[C@@H](O)CO	-53%[17.1 µM]	.	10%[20.9 µM]	-1%	4%[21.6 µM]	.
O=C(N/N=C/c1ccc(O)c(O)c1O)/C(=C/c1ccc([N+](=O)[O-])cc1)NC(=O)c1ccccc1	-25%	28	10µM*	25µM*	4%	2%
CC(=O)c1ccc(N2CCN(Cc3nc(Cc4ccccc4)no3)CC2)cc1	-2%[10 µM]	.	18µM*	.	1%	17%[9.22 µM]
COc1ccc(-c2nc(SC(CC(=O)NCCN3CCOCC3)c3cccs3)n[nH]2)cc1 (centres undefined)	3%	.	-5%	.	3%	-9%
Cc1ccc(Nc2nnc(-c3ccc(N4CCOCC4)c([N+](=O)[O-])c3)c3ccccc23)cc1	3%[10 µM]	?	?	-16%	3%	-9%
CCNc1ncc2nc(-c3cccs3)c(=O)n(-c3ccc(OC)cc3)c2n1	-13%	.	?	-13%	17%	.
Cc1ccc(/C=C/C(=O)N2CCCC(C)C2)cc1 (centres undefined)	.	-20	?	1.6µM*	3%	11%
O=C(O)CSc1ncnc2c1oc1ccccc12	-13%	-11	6%	.	.	-9%
c1ccc(-n2ncc3c(NCc4ccco4)ncnc32)cc1	-21%	31	?	?	7%	11%
c1cc(-c2nnc3sc(C4CCCCC4)nn23)ccn1	5%	?	3%	-12%	-4%	13µM*
O=C(c1cccc(Br)c1)c1conc1C(=O)c1ccco1	.	-114*	-5%	-5%	7%	-8%
Cc1nnc(SCc2nc3sc(C(=O)O)c(C)c3c(=O)[nH]2)s1	?	.	20µM*	.	12%	1%[9.22 µM]
CCN(CC)c1ccc(C(=O)NNC(=O)CCl)cc1	-164%	.	10µM*	.	1%	?
COC(=O)C/C=C\[C@@H](C)[C@@H](/C=N\OCC[C@@H]1C=C[C@H](OC(C)=O)[C@H](COC(C)=O)O1)OC	-18%[10 µM]	.	-2%[13.5 µM]	.	.	.
Cc1cc(C)nc(-n2ncc3c2CC(c2ccccc2)CC3=O)n1 (centres undefined)	15%[10 µM]	16	-23%	28µM*	23%	-1%
Cc1ccc(-c2nn(C)c(=O)c3ccccc23)cc1CNC(=O)CN1CCOCC1	11%	13	?	20µM*	1%	-2%
CCCSc1cc(N2CCCC2)nc(-c2ccccc2)n1	7%	-7	16%	-8%	8%	-10%
COCCCNC(=O)CN(c1cccc(Cl)c1C)S(C)(=O)=O	-7%[10 µM]	10	-5%	-17%	4%	-6%
CC(C)CN1CCCC2(CCN(C(=O)c3cc(C(F)(F)F)cc(C(F)(F)F)c3)CC2)C1	17%	.	4%	-4%	7%	.
CC1(C)Cc2c(c(=S)nc(-c3ccccc3)n2CCO)CO1	20µM*	2	25µM*	35µM*	-17%	-26%
CCn1c(CCC(=O)Nc2nc3c(s2)CCCC3)nc2cc(S(=O)(=O)N(C)C)ccc21	17%[1.9 µM]	-4	16µM*	-7%	51%	?
CCN(C(=O)CC(C)C)c1nnc(Cn2nnc3ccccc32)s1	0.89µM*	.	0%	.	2%	-27%
Cc1cc(OCC(=O)Nc2ccncc2)ccc1[N+](=O)[O-]	.	.	10µM*	.	15%	9%
S=C(NCc1ccc(Cl)cc1)Nc1ccccc1	.	-2	-6%	18µM*	4%	8%
